This note sets out measurements from the supplement of paper PMC9446081.

Molecules are shown by their SMILES. Hit rate of the full screen: of about 39,000 compounds, about 220 (0.56%) showed activity. The list comes from a sample in which actives are over-represented; it also holds similar structures and randomly drawn compounds. Values without a mark were called inactive.
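Further: Wild-type cells incubated without shaking, value is the mean of two biological replicates.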

The assay concerns Escherichia coli K-12 BW25113. As to the kind of experiment: relative growth (OD600 normalised to plate interquartile mean) (fraction); higher = less growth inhibition, active = 0.2 or less. The settings on record: 50 µM; LB; incubation time: overnight (16-24 h).
As to `CCC(NC(C)C)C(O)c1ccc(O)c(O)c1.CS(=O)(=O)O` (configuration not stated), the relative growth is 1.04. In the case of `NC(=O)c1cc[n+](CC2=C(C(=O)[O-])N3C(=O)C(NC(=O)C(c4ccccc4)S(=O)(=O)[O-])C3SC2)cc1.[Na+]` (configuration not stated), the relative growth was 1.08. The same measure for `NC(=O)c1cc(S(N)(=O)=O)ccc1Cl`: 0.993. The same measure for `CO[C@@H]1CN(C)C(=O)c2cc(NS(=O)(=O)CC(F)(F)F)ccc2OC[C@@H](C)N(C(=O)c2ccc3c(c2)OCO3)C[C@H]1C`: 0.937; for `C[C@@H]1CCCCO[C@@H](CN(C)C(=O)CCC(F)(F)F)[C@H](C)CN([C@H](C)CO)C(=O)c2cc(NS(=O)(=O)c3ccccc3)ccc2O1`: 0.994; for `COC1C=COC2(C)Oc3c(C)c(O)c4c(O)c(c5c(nc6cc(C)ccn65)c4c3C2=O)NC(=O)C(C)=CC=CC(C)C(O)C(C)C(O)C(C)C(OC(C)=O)C1C` (configuration not stated): 0.0499 (active).

On to `C[C@@H]1CN([C@H](C)CO)C(=O)c2cc(NC(=O)C3CC3)ccc2O[C@@H]1CN(C)S(=O)(=O)c1ccccc1`, for which the relative growth was 0.987. The same measure for `O=C(NO)c1cn(CC(=O)N2CCC3(CC2)C(=O)NCN3c2ccccc2)nn1`: 0.94; for `C[C@@H]1CN([C@@H](C)CO)C(=O)c2cc(-c3ccc(F)cc3)cnc2O[C@@H]1CN(C)C(=O)Cc1ccccn1`: 0.977; for `COC1(NC(=O)C2SC(=C(C(N)=O)C(=O)O)S2)C(=O)N2C(C(=O)O)=C(CSc3nnnn3C)CSC21` (configuration not stated): 0.0448 (active). Then `C=CC1=C(C(=O)O)N2C(=O)[C@@H](NC(=O)/C(=N/O)c3csc(N)n3)[C@H]2SC1`, with 0.0336 (active); and `COCC#Cc1cnc2c(c1)C(=O)N([C@H](C)CO)C[C@H](C)[C@@H](CN(C)S(=O)(=O)c1ccccc1)O2`, with 1; and `CCC(=O)Nc1cnc(OC)nc1OC`, with 1.01.

For the compound `COC[C@H](C)N1C[C@H](C)[C@@H](CN(C)Cc2ccc(Oc3ccccc3)cc2)Oc2c(NC(=O)c3ccncc3)cccc2C1=O`, the relative growth was 1. Then `COc1cccc(OCc2ccc(Cn3nc(NC(=O)NCc4ccccc4OC)c4ccccc43)cc2)c1`, with 1.03; and `C[C@@H]1CN([C@H](C)CO)S(=O)(=O)c2ccc(-c3cccc(C#N)c3)cc2O[C@@H]1CN(C)C(=O)c1cccnc1`, with 1.01; and `CCOC(=O)CCn1cc(F)c(=O)[nH]c1=O`, with 0.986. Then `CCCNC(=O)N1CC[C@]2(CC1)CN([C@@H](CO)c1[nH]c3cc(ccc3c12)OC)C(=O)CN1CCOCC1`, with 0.998; and `CN[C@@H]1[C@@H](O[C@H]2O[C@H](CO)[C@@H](N)[C@H](O)[C@H]2O)O[C@H]2C[C@@H](N)[C@H](O[C@H]3[C@H](O)[C@@H](O)[C@H](N)C[C@@H]3N)O[C@@H]2[C@@H]1O`, with 0.978. The same measure for `COc1ccc(C(=O)Nc2ccc3c(c2)C(=O)N(C)[C@@H]2CC[C@@H](CC(=O)NCC4CC4)O[C@H]2CO3)cc1`: 0.96; for `COc1ccc(S(=O)(=O)Nc2ccc3c(c2)CC(=O)N([C@H](C)CO)C[C@H](C)[C@H](CN(C)C(=O)Nc2c(C)noc2C)O3)cc1`: 1.02. On to `C[C@H](CO)N1C[C@H](C)[C@@H](CN(C)Cc2ccc3c(c2)OCO3)Oc2c(NC(=O)c3cnccn3)cccc2C1=O`, for which the relative growth was 0.969. Consider `Fc1cccc2c(Cl)ccnc12`, for which the relative growth was 0.976. The same measure for `COCC#Cc1ccc2c(c1)O[C@H](CN(C)C(=O)C1CCCCC1)[C@H](C)CN([C@H](C)CO)S2(=O)=O`: 0.988; for `CN(C)c1ccc(O)c2c1C[C@H]1C[C@H]3[C@H](N(C)C)C(=O)[C@@H](C(N)=O)C(=O)[C@@]3(O)C(=O)[C@H]1C2=O`: 0.0587 (active). Then `CCCC#Cc1ccc2c(c1)O[C@H](CN(C)Cc1ccc3c(c1)OCO3)[C@H](C)CN([C@H](C)CO)S2(=O)=O`, with 1.05; and `C[C@@H]1CCCCO[C@@H](CN(C)C(=O)Nc2ccc3c(c2)OCO3)[C@@H](C)CN([C@H](C)CO)C(=O)c2cc(NC(=O)Nc3ccc4c(c3)OCO4)ccc2O1`, with 1.02; and `COc1ccccc1S(=O)(=O)N(C)C[C@H]1OCc2cn(nn2)CCCC(=O)N([C@@H](C)CO)C[C@H]1C`, with 1.05. The same measure for `Cc1c(N)nc([C@H](CC(N)=O)NC[C@H](N)C(N)=O)nc1C(=O)N[C@H](C(=O)N[C@H](C)[C@@H](O)[C@H](C)C(=O)N[C@H](C(=O)NCCc1nc(-c2nc(C(=O)NCCCNCCCCN)cs2)cs1)[C@@H](C)O)[C@@H](O[C@@H]1O[C@@H](CO)[C@@H](O)[C@H](O)[C@@H]1O[C@@H]1O[C@H](CO)[C@@H](O)[C@H](OC(N)=O)[C@@H]1O)c1c[nH]cn1`: 0.0715 (active); for `CCc1cn([C@H]2C[C@@H](O)[C@@H](CO)O2)c(=O)[nH]c1=O`: 0.827; for `NC[C@H]1CC[C@H](C(=O)N2CCC(c3ccncc3)CC2)CC1`: 1.03. As to `N#CC1C(=O)NC(=O)N=C1Nc1ccccc1` (configuration not stated), the relative growth is 0.981.

For `C[C@H](CO)N1C[C@H](C)[C@H](CN(C)Cc2ccccc2)OCCCC[C@H](C)Oc2ccc(NC(=O)C3CCCCC3)cc2C1=O`, the relative growth is 1.01. The same measure for `Cn1cc(CN2CCC(C(=O)N[C@@H](c3ccc(F)cc3)c3ccc4ccccc4n3)CC2)c2ccccc21`: 0.963.

For the compound `Nc1ncn([C@@H]2O[C@H](CO)[C@@H](O)[C@H]2O)c(=O)n1`, the relative growth was 0.458. Then `Cc1c(-c2ccccc2)n(C[C@@H](O)CN)c2ccccc12`, with 0.892.

In the case of `C[C@H]1CCCCO[C@@H](CN(C)C(=O)NC2CCCCC2)[C@@H](C)CN([C@@H](C)CO)C(=O)c2cc(NC(=O)c3ccccc3)ccc2O1`, the relative growth was 1.03. On to `CC(C)NC(=O)N(C)C[C@@H]1Oc2c(NS(=O)(=O)c3ccc(Cl)cc3)cccc2C(=O)N([C@@H](C)CO)C[C@@H]1C`, for which the relative growth is 1.09.

Regarding `O=C(C[C@H]1CC[C@@H](NC(=O)c2cccnc2)[C@H](CO)O1)NCCN1CCCCC1`, the relative growth is 1. As to `CCn1cc(C(=O)O)c(=O)c2cc(F)c(N3CCN(C(=S)Nc4cc(C(F)(F)F)ccc4Cl)CC3)cc21`, the relative growth was 0.0858 (active). Then `NCc1ccccc1CC(=O)NC1C(=O)N2C(C(=O)O)=C(CSc3nnnn3CC(=O)O)CSC12` (configuration not stated), with 0.0453 (active); and `C[C@H]1CN([C@@H](C)CO)C(=O)c2cc(NC(=O)CCCCCC(=O)Nc3ccccc3N)ccc2O[C@H]1CN(C)S(=O)(=O)c1cn(C)cn1`, with 1.01; and `CC=CC1=C(C(=O)O)N2C(=O)C(NC(=O)C(N)c3ccc(O)cc3)C2SC1` (configuration not stated), with 1.08. On to `C=CC1=C(C(=O)O)N2C(=O)C(NC(=O)C(=NO)c3csc(N)n3)C2SC1` (configuration not stated), for which the relative growth was 0.05 (active). Regarding `Cl.Nc1ccn(C2OC(CO)C(O)C2(F)F)c(=O)n1` (configuration not stated), the relative growth is 1.09.

Take `O=c1c(O[C@@H]2O[C@H](CO)[C@@H](O)[C@H](O)[C@H]2O)c(-c2ccc(O)c(O)c2)oc2cc(O)cc(O)c12`: the relative growth was 1.04. The same measure for `CCn1cc(C(=O)O)c(=O)c2cc(F)c(N3CCNC(C)C3)c(F)c21.Cl` (configuration not stated): 0.0478 (active); for `CN(C)C1C(O)=C(C(N)=O)C(=O)C2(O)C(O)=C3C(=O)c4c(O)ccc(Cl)c4C(C)(O)C3CC12.Cl` (configuration not stated): 0.0595 (active). The same measure for `COc1cc(Cc2cnc(N)nc2N)cc(OC)c1OC`: 0.044 (active); for `C[C@H](CO)N1C[C@H](C)[C@H](CN(C)C(=O)Nc2ccc(C(F)(F)F)cc2)Oc2ccc(NS(=O)(=O)c3ccc(F)cc3)cc2C1=O`: 0.994; for `C[C@H](CO)N1C[C@H](C)[C@@H](CN(C)S(C)(=O)=O)OCc2cnnn2CCCC1=O`: 1.07.

`Cc1cc(O)c(C=O)c(O)c1C(=O)O`: the relative growth was 1.07.
